# Source: PubChem BioAssay (several laboratories)
# TcdB GH inh: TcdB glycohydrolase inhibition | P18177 | TcdB glycohydrolase enzymatic assay, plate reader | inhibition, % at 9.99 µM | 350,000 compounds, 0.24% hits | AID 652162; in the data active means inhibition above about 10%
# Y pestis TopoI: inhibitors of Yersinia pestis topoisomerase I. Y. pestis Topo-I cleavage product accumulation, plate reader. activity, % at 10 µM. 360,000 compounds, 0.064% hits; in the data active means activity above about 50%, passing the limit was not always enough; inconclusive means no clear call, values can overlap the other calls
# PfHsp40 rescue: restores yeast growth despite PfHsp40 toxicity | S. cerevisiae expressing PfHsp40, growth rescue, ATP luminescence | growth rescue, % at 12.5 µM | 340,000 compounds, 0.68% hits | AID 504582; in the data active means growth rescue above about 28%, passing the limit was not always enough; inconclusive means no clear call, values can overlap the other calls;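 further: yeast W303a lacking pdr1 and pdr3 grown in galactose medium; growth measured after three days at 30 °C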
# Mtb BioA inh: BioA (M. tuberculosis) enzyme inhibition | purified M. tuberculosis BioA enzyme, plate reader | inhibition, % at 9.99 µM | 360,000 compounds, 0.096% hits | AID 602481; in the data active means inhibition above about 40%; inconclusive means no clear call, values can overlap the other calls
# Vc quorum ag: induces V. cholerae light production without autoinducers. 350,000 compounds, 0.16% hits. activation, % at 18.7 µM. V. cholerae BH1578 lux reporter, luminescence, 6 h; in the data active means activation mostly above about 9.7%, no sharp cut-off; inconclusive means no clear call, values can overlap the other calls; inactive means mostly below about 3.7%
# DUSP3 inh: inhibitors of human VHR1 phosphatase (DUSP3). P51452. recombinant VHR phosphatase, pNPP absorbance. inhibition, % at 13.3 µM. 290,000 compounds, 0.52% hits; in the data active means inhibition above about 50%
# Target sequence (P51452 whole entry, looked up): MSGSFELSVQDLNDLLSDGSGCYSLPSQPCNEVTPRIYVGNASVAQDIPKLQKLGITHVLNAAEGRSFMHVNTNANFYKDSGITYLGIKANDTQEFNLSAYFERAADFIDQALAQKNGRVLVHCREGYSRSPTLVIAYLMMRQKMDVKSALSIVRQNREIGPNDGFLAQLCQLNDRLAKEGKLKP
# Starred values were filed as active, the others as inactive; i = inactive; ? = inconclusive; . = no result shown. Shown are actives, neighbours in structure and some others; about 1.2% of the full set was active somewhere.
SMILES,TcdB GH inh,Y pestis TopoI,PfHsp40 rescue,Mtb BioA inh,Vc quorum ag,DUSP3 inh
CCOC(=O)C(=O)NNc1ccc(Cl)cc1,47.1*,-0.8,0.7,.,i,24.5
COc1ccc(C(=O)N(C)C2CCN(C)CC2)cc1S(=O)(=O)Nc1cc(Cl)ccc1Cl,.,.,.,.,.,52.4*
C[C@H]1CN([C@@H](C)CO)C(=O)c2cc(C#Cc3ccccc3F)cnc2O[C@@H]1CN(C)C(=O)Cc1ccncc1,-0.6,.,.,1.8,.,.
Cc1ccc(S(=O)(=O)Oc2ccccc2/C=C2\SC(=O)NC2=O)cc1,10.6*,0.8,-1.9,.,-0.2,13.9
Cc1ccc(C(=O)NC(C)c2nc3ccccc3n2CC(=O)Nc2c(C)cc(C)cc2C)cc1 (stereo not drawn),.,.,.,.,.,33.9
CNC(C(=O)c1ccccc1)C(OC)c1cccc([N+](=O)[O-])c1 (stereo not drawn),20.9*,-3.3,-0.6,.,-0.4,9.1
Cc1[nH]c(-c2ccccn2)nc(=S)c1Cl,0.2,1.3,10.9,0.9,-1.6,23.3
O=[N+]([O-])c1cc(S(=O)(=O)/N=C(/c2ccccc2)N2CCOCC2)ccc1Cl,0.7,-7.3,0.9,.,i,-16.0
O=C(Nc1ccc(O)c(-c2nc3ccccc3s2)c1)c1cc(=O)c2ccccc2o1,.,3.6,-1.6,-1.4,-0.3,52.6*
CCNc1ccc(S(=O)(=O)NCCN(C)C)cc1[N+](=O)[O-],1.1,0.0,1.1,.,i,4.7
COc1cccc(OC)c1C(=O)NC(C)C12CC3CC(CC(C3)C1)C2 (stereo not drawn),.,7.5,83.9*,-3.6,i,10.8
COc1ccc2cc(-c3cc(C(=O)O)c4ccccc4n3)ccc2c1,.,-7.2,-0.6,-3.1,i,1.8
CSc1nnc(C)c(=O)n1COC(=O)COc1ccccc1,.,-7.4,0.2,.,i,2.6
O=C1c2oc3ccccc3c(=O)c2C(c2cccs2)N1CCCN1CCOCC1 (stereo not drawn),.,0.0,-2.8,18.4,-0.7,-0.2
CCOC(=O)c1ccc(-n2c(CCC(=O)O)ccc2-c2ccc(F)cc2)cc1,17.0*,7.8,2.5,1.7,-0.5,-20.5
CCOC(=O)Nc1ccc2c(c1)N(C(=O)CCN(CC)CC)c1ccccc1CC2,2.1,5.3,0.6,0.9,-0.8,50.2*
O=C(Cc1ccc(F)cc1)Nc1ccc(Cl)cn1,1.2,4.2,2.1,-0.8,0.9,59.7*
NC(=O)c1ccc(NC(=O)CSc2nnc(C3CC3)n2C2CC2)cc1,12.1*,-4.1,-1.5,2.1,i,.
Cn1c(N)c(C(=O)COC(=O)/C=C/c2ccc(S(=O)(=O)N3CCOCC3)cc2)c(=O)n(C)c1=O,0.8,-11.0,0.1,-2.6,3.7,13.6
Cc1noc(C)c1S(=O)(=O)Nc1ccc2c(c1)C(=O)N([C@@H](C)CO)C[C@H](C)[C@H](CN(C)Cc1ccc(C(=O)O)cc1)O2,0.3,.,.,-1.7,.,.
Cc1ccc(-n2c(Cc3cccn3C)nnc2SCC(=O)N2CCN(c3ccccc3)CC2)cc1,.,-0.5,-0.9,-1.5,-0.5,20.9
Nc1ccc(CC2=NCCN2)cc1,-0.9,0.8,34.5*,.,.,.
COc1ccc(S(=O)(=O)N2CCC(C(N)=O)(N3CCCCC3)CC2)cc1,3.8,7.6,-0.7,0.3,-0.6,6.5
O=C(CSc1ccccc1)Nc1cc(S(=O)(=O)N2CCOCC2)ccc1N1CCOCC1,11.7*,13.6,58.7*,.,-0.3,21.8
O=C(CNC(=O)c1ccc(Br)o1)NNC(=O)c1cccc(Cl)c1,1.6,-3.0,-1.6,-1.2,-1.4,.
SMILES,TcdB GH inh,Y pestis TopoI,PfHsp40 rescue,Mtb BioA inh,Vc quorum ag,DUSP3 inh
O=C(NCc1ccc2c(c1)OCO2)Nc1cccc(Cl)c1,0.7,0.1,0.2,-0.8,0.3,58.7*
Cc1noc(C)c1NC(=O)N(C)C[C@H]1Oc2ncc(C3=CCCC3)cc2C(=O)N([C@H](C)CO)C[C@H]1C,0.8,.,.,2.0,.,.
CCc1cc(-c2n[nH]c(C)c2-c2nc(C)cs2)c(O)cc1OC,11.9*,24.1,.,.,-1.0,28.4
O=C(C[C@H]1C=C[C@H](NC(=O)C2CC2)[C@H](CO)O1)Nc1ccccc1,-9.0,.,.,-1.0,.,.
c1ccc(-c2ncc(-c3ccn[nH]3)s2)cc1,0.5,-5.0,64.6*,.,-0.1,18.1
CCCCOc1ccc(C(=O)NNC(=S)NC(=O)CC)cc1,.,-6.5,61.3*,.,-0.3,-7.2
NS(=O)(=O)c1cccc(NC(=O)c2ccc(NS(=O)(=O)c3cccc([N+](=O)[O-])c3)cc2)c1,12.3*,-6.5,-0.7,0.3,i,.
CCOC(=O)c1oc2cc(OCC(=O)OC)ccc2c(=O)c1-c1ccc(OC)c(OC)c1,1.4,12.9,-0.2,-1.4,-0.6,-1.3
Cc1cc(=O)oc2c(CN3CCCCC3)c(O)ccc12,0.8,3.5,0.5,.,i,.
C[C@@H]1CN([C@H](C)CO)C(=O)c2cc(NS(=O)(=O)c3cn(C)cn3)ccc2O[C@@H](C)CCCCO[C@@H]1CN(C)S(=O)(=O)c1ccc(Cl)cc1,0.8,.,.,4.4,.,.
O=S(=O)(c1cccc(C(F)(F)F)c1)N1CCC(CO)(CCCc2ccccc2)CC1,-0.1,30.8,55.5*,-0.1,i,9.4
C/C(=N\NC(=O)c1cc2ccccc2cc1O)c1ccc(C)o1,-3.1,-10.1,0.3,-1.0,-0.4,10.5
COc1ccc(OC)c(-c2cc(C(=O)NCc3ccc(Cl)cc3)no2)c1,0.6,-3.8,0.5,.,i,36.0
CCOC(=O)c1sc(-c2ccc(Br)cc2)cc1N,1.0,7.9,0.7,-1.0,-1.8,13.2
O=C1COc2ccccc2N1Cc1ccccc1Cl,.,20.1,49.8*,3.4,16.7*,36.8
CN(C(=O)c1ccc2c(c1)C(=O)N(CCC1=CCCCC1)C2=O)C1CCCCC1,1.1,22.9,1.6,0.0,-0.4,23.2
O=C(CCS(=O)(=O)c1cccs1)Nc1ccc(C(=O)NCc2ccccc2)cc1,.,11.1,-0.8,.,0.4,53.3*
O=C(NCc1cccnc1)c1cc(C2CCCCN2S(=O)(=O)c2cccc3cccnc23)on1 (stereo not drawn),10.1*,14.9,.,1.6,4.5,.
CC/C(=N\NC(=O)Cc1ccc(Br)cc1)c1cccs1,1.4,3.9,-0.3,-0.9,i,50.2*
c1ccc(CSC2=NNC(c3ccccn3)S2)cc1 (stereo not drawn),-4.0,2.6,92.5*,.,-1.2,10.0
Fc1cc(Br)cc(F)c1NC(=S)N1CCOCC1,0.4,-2.1,-2.0,-0.6,i,-14.3
CCOC(=O)Nc1ccc2c(c1)C(=NO)c1ccccc1-2,4.2,1.6,207.3*,.,i,.
CCOC(=O)C1=C(C)N(CCCCCC(=O)O)C(=O)NC1c1ccc([N+](=O)[O-])cc1 (stereo not drawn),0.8,1.3,-1.2,-0.6,i,51.5*
O=C(NC(c1ccc(-c2ccccc2)cc1)c1cnccn1)C1CCN(CCOc2ccc(F)cc2)CC1 (stereo not drawn),-0.7,13.7,.,-0.5,-1.2,.
